Rows were chosen to be rich in hits. Some 3.9% of all compounds tested hit in one or more screens of this group.
Autofluor counter – flagged as autofluorescent in microsphere protease counterscreen. AID 624483. compound autofluorescence counterscreen, microsphere flow cytometry; active compounds read high. fluorescence intensity (no concentration beside the values). hit rate 3.1% among 360,000; in the data active = fluorescence intensity above about 16000; inconclusive = no clear call, values can overlap the other calls
BoNT A protease – BoNT/A light chain protease inhibitors, primary screen, biochemical, flow cytometry, MLPCN library; Botulinum neurotoxin type A light chain protease (Clostridium botulinum A str. ATCC 3502); multiplex microsphere protease substrate cleavage; inhibition, % at 10 µM; hit rate 0.17% among 360,000; AID 588499, 2011; note: plate controls were buffer without enzyme for full effect and enzyme alone for no effect
Anthrax LF inh2 – Bacillus anthracis LF protease inhibitors, primary screen, biochemical, multiplex microsphere, MLPCN library | hit rate 0.12% among 360,000 | inhibition, % at 10 µM | Lethal factor (Bacillus anthracis), P15917 | multiplex microsphere protease cleavage assay; note: plate controls were buffer without enzyme for full effect and enzyme alone for no effect
BoNT F protease – BoNT/F light chain protease inhibitors, primary screen, biochemical, flow cytometry, MLPCN library. Botulinum neurotoxin type F light chain protease (Clostridium botulinum). Multiplex microsphere protease cleavage assay. inhibition, % at 10 µM. hit rate 0.22% among 360,000; in the data active = inhibition above about 35%, passing the limit was not always enough; inconclusive = no clear call, values can overlap the other calls; note: plate controls were buffer without enzyme for full effect and enzyme alone for no effect
DUSP3 inh – VHR1 phosphatase inhibitors, primary screen, biochemical, absorbance, uHTS; hit rate 0.52% among 290,000; inhibition, % at 13.3 µM; Dual specificity protein phosphatase 3 (Homo sapiens), P51452; recombinant VHR phosphatase, pNPP absorbance; AID 1654, 2009; in the data active = inhibition above about 50%
Target sequence (P51452 whole entry, looked up): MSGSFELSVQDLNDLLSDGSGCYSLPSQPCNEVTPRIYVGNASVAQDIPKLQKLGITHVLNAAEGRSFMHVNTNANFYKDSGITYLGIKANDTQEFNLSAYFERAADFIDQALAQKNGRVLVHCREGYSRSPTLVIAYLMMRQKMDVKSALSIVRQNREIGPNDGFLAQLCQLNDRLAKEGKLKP
3CLpro inhibitor – SARS-CoV 3CLpro protease inhibitors, primary screen, biochemical, quenched FRET | recombinant SARS-CoV 3CLpro, quenched FRET peptide cleavage | inhibition, % at 6 µM | hit rate 0.14% among 290,000; in the data active = inhibition above about 12%
Active calls of the source: *; ? = inconclusive; · = no result shown. Cut-off read from the data, not from the text of the source, unless noted: active = inhibition above about 30%; inconclusive = no clear call, values can overlap the other calls; inactive = below that.

SMILES	Autofluor counter	BoNT A protease	Anthrax LF inh2	BoNT F protease	DUSP3 inh	3CLpro inhibitor
COc1ccc(OCC(O)Cn2c(N3CCCCC3)nc3c2c(=O)n(C)c(=O)n3C)cc1 (configuration not stated)	·	·	·	·	58.2*	1.6
CCCCOC(=O)c1ccc(NC(=O)c2ccoc2C)cc1	20473*	0.3	-3.7	0.9	-4.0	3.6
CCC(C)(C)n1nnnc1C(C(C)C)N(CCN1CCOCC1)Cc1cc2cccc(C)c2[nH]c1=O (configuration not stated)	21802*	3.7	0.5	2.7	2.0	-5.6
O=C(CN1CCOCC1)Nc1cccc(Cl)c1Cl	23826*	?	1.0	-9.0	6.4	3.1
CCNc1nc(NCC)nc(NS(=O)(=O)c2ccc(N)cc2)n1	2936	3.2	6.4	18.9	-17.1	2.7
CSCCC1NC2(C(=O)Nc3c(Cl)cccc32)[C@@H]2C(=O)N(C3CCCC3)C(=O)[C@H]12 (some centres not stated)	21812*	1.8	-2.1	2.4	13.8	3.0
Cc1ccc(C2(C)NC(=O)N(CC(=O)Nc3cc(S(=O)(=O)N4CCOCC4)ccc3OC(C)C)C2=O)cc1 (configuration not stated)	4200	-2.3	-6.6	0.8	·	·
CC(C)N1CC(C(=O)Nc2cccc([N+](=O)[O-])c2)CC1=O (configuration not stated)	4646	-0.6	-1.4	-49.2	55.7*	2.0
O=C(CN1CCCCC1)N/N=C/c1ccc(Cl)cc1Cl	3971	2.9	3.1	42.2*	23.4	8.0
Cc1ccc(NC(=O)CCCN2C(=O)/C(=C/C=C/c3ccccc3)SC2=S)cc1	2783	28.6	13.2	-0.7	12.6	-4.0
CCOC(=O)c1cccnc1SCC(=O)N(C)c1ccccc1	22147*	1.4	3.3	0.1	30.1	1.2
CCOc1cccc(NC(=O)c2cccc(F)c2)c1	4069	-0.1	0.6	5.7	33.4	3.7
Cc1ccc(-n2c(Cc3cccn3C)nnc2SCC(=O)NCc2ccco2)cc1	11487	0.0	-2.3	-8.4	-4.1	1.7
COCCNC(=O)c1c(NC(=O)c2ccc(Br)o2)n(Cc2ccccc2)c2nc3ccccc3nc12	3089	35.3*	10.7	-0.5	-8.4	3.7
CNC(=O)COC(=O)c1ccccc1Oc1ccccc1	16994*	-0.8	-1.1	1.2	10.7	-10.0
O=C(N/N=C/c1ccc(N2CCOCC2)cc1)c1ccccc1OCCOc1ccccc1	4547	1.3	-2.7	-6.6	33.3	0.3
O=C(CSc1ncn[nH]1)N1CCN(S(=O)(=O)c2ccc(Cl)cc2)CC1	21069*	-3.4	-1.9	-3.3	9.0	2.9
O=C(CCSc1ccccc1)Nc1nccs1	16866*	?	-0.1	-2.2	33.8	5.7
COc1ccccc1/C=C/C=C1\Oc2c(ccc(O)c2CN2CCN(CCO)CC2)C1=O	2160	31.0*	12.0	1.4	5.1	6.5
CC1CCCN(c2c([N+](=O)[O-])c(=O)oc3ccccc23)C1 (configuration not stated)	23803*	?	-1.9	0.8	1.2	-0.9
COc1cc(OC)c(C(=O)N(CCc2ccccc2)Cc2ccccc2)cc1OC	5847	8.2	3.4	11.9	10.5	6.5
CCOC(=O)c1cc(CC)sc1NC(=O)COC	18881*	2.1	0.2	2.2	3.5	-8.0
CC(C)NC(=O)c1sc2nc(-c3cccs3)cc(-c3cccs3)c2c1N	·	·	·	·	2.4	8.2
Cc1ccc(-c2nn(C)c(=O)c3ccccc23)cc1S(=O)(=O)N1CCCC1	5862	-0.4	-7.1	-1.6	15.1	-3.6
CCCCN(C=O)c1c(CC)nc2c(OCc3ccccc3C)cccn12	3538	-0.9	3.6	-3.4	·	·
SMILES	Autofluor counter	BoNT A protease	Anthrax LF inh2	BoNT F protease	DUSP3 inh	3CLpro inhibitor
CCS(=O)(=O)NC(C)C(c1cccs1)N1CCN(c2ccc(OC)cc2)CC1 (configuration not stated)	5120	-0.4	-7.9	-2.4	-8.7	-1.6
CCCc1[nH]nc2c1C1(C(=O)N(CC)c3ccccc31)C(C#N)=C(N)O2 (configuration not stated)	8014	-0.2	-2.9	-7.4	6.7	0.1
CC(=O)Nc1ccc(NC(=O)c2ccccc2CCc2ccccc2)cc1	4223	-0.4	-1.5	-4.9	21.2	-0.4
COc1ccccc1N1CCN(S(=O)(=O)c2ccc(F)cc2)CC1	15571	1.3	-7.5	4.5	17.0	-2.8
CS(=O)(=O)N(Cc1ccccc1)c1ccc(C(=O)NCc2ccccc2)cc1	22531*	2.4	-11.1	3.7	-20.6	-2.5
COCCNS(=O)(=O)c1ccc(F)c(OC)c1	10708	0.3	-3.1	-1.9	31.3	5.1
CC(C)C(=O)c1cn(CC(=O)N2CCCc3ccccc32)c2ccccc12	23272*	?	-2.0	0.9	7.8	2.8
Cc1cc(C)nc(N2CCC(C(=O)NCc3ccco3)CC2)n1	8698	-0.5	1.9	-4.5	9.9	-7.2
COc1cccc(NC(=O)COC(=O)c2ccc(F)cc2F)c1	2566	0.9	0.0	-3.4	-4.8	1.4
CC(OC(=O)CN(C)S(=O)(=O)c1ccc(Cl)cc1)C(=O)Nc1ncc(Cl)cc1Cl (configuration not stated)	23244*	0.5	-0.6	-1.9	4.6	-1.1
CCOC(=O)Cc1nc2nc(C)cc(C)n2n1	4604	0.3	4.5	4.1	12.1	2.6
O=C(NCC1CCN(c2ccc(S(=O)(=O)N3CCOCC3)cc2)CC1)c1cccc(Cl)c1	18496*	-3.3	-5.3	18.3	11.6	3.9
CCC1S/C(=N/N=C/c2ccco2)N(Cc2ccccc2C)C1=O (configuration not stated)	3284	?	40.7*	?	28.8	2.9
O=C(c1ccc(OC2CCN(Cc3ccccn3)CC2)cc1)N1CCCCO1	2309	-0.4	-0.5	-2.1	30.9	1.2
Cc1cc2c3c(c1)C1(SCC(=O)N1c1ccc(F)cc1)C(=O)N3C(C)(C)CC2C (configuration not stated)	18092*	-8.0	-3.8	-10.0	14.5	0.5
N#Cc1c(N)sc2c1CCN(CCc1ccccc1)C2	5685	64.8*	0.6	-141.1	22.0	-3.5
O=C(NCc1cccs1)c1noc2c1CCCC2	11822	-2.1	-3.9	-3.7	6.4	-2.4
Cc1ccc(N(CN2CCCC2=O)C(=O)c2ccc(OC(C)C)cc2)cc1	19242*	?	-1.5	0.9	-2.4	0.8
Cc1cc(C)n2nc3nc4c(cc3c2n1)CCCC4	19863*	?	1.7	6.4	7.1	1.7
CC(C)N=Cc1c(O)[nH]c2ccccc12	21450*	-2.5	-2.3	-4.4	4.7	-4.5
COc1ccc(S(=O)(=O)Nc2ccccc2-c2nc3ccccc3[nH]c2=O)cc1	5661	-0.2	0.5	1.5	-11.5	3.7
Cc1cc(C)nc(N2CCC(C(=O)Nc3ccc4c(c3)OCO4)CC2)n1	8733	1.2	-0.4	5.9	21.3	-2.4
O=C(NCc1cccc(Cl)c1)c1ccc2nc[nH]c2c1	2462	-0.1	-0.1	-5.9	55.6*	1.8

High-throughput results: PubChem, several laboratories
